# About 83,000 compounds went through this panel and 20% of them were active in at least one assay; those are over-represented in the sample as a whole.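 The endpoint reported here, percent growth, reads 100 for growth as untreated, 0 for no net growth and -100 for all cells dead.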 A number with no mark means an inactive call. Calls of active or inactive are those of the source. Rule for the calls: active = growth percent below 10; inactive = the rest.
# Assays:
# Test in all cases: NCI-60 one-dose screen, 48 h (100 = growth as untreated, 0 = no growth, -100 = all killed)
# Details in all cases: 10 µM unless noted
# HCT-15 colon = tested on: HCT-15 colon
# HT29 colon = tested on: HT29 colon
# SNB-75 CNS = tested on: SNB-75 CNS
# SNB-19 CNS = tested on: SNB-19 CNS
# U251 CNS = tested on: U251 CNS
# PC-3 prostate = tested on: PC-3 prostate
# SK-MEL-5 melanoma = tested on: SK-MEL-5 melanoma
# UACC-62 melanoma = tested on: UACC-62 melanoma
# LOX IMVI melanoma = tested on: LOX IMVI melanoma
# SK-MEL-28 melanoma = tested on: SK-MEL-28 melanoma
# SK-MEL-2 melanoma = tested on: SK-MEL-2 melanoma
# EKVX NSCLC = tested on: EKVX NSCLC
# SN12C renal = tested on: SN12C renal
# UO-31 renal = tested on: UO-31 renal
# TK-10 renal = tested on: TK-10 renal
# ACHN renal = tested on: ACHN renal
# CAKI-1 renal = tested on: CAKI-1 renal
# A498 renal = tested on: A498 renal
# CCRF-CEM leukemia = tested on: CCRF-CEM leukemia
# MOLT-4 leukemia = tested on: MOLT-4 leukemia
SMILES,growth (HCT-15 colon),growth (HT29 colon),growth (SNB-75 CNS),growth (SNB-19 CNS),growth (U251 CNS),growth (PC-3 prostate),growth (SK-MEL-5 melanoma),growth (UACC-62 melanoma),growth (LOX IMVI melanoma),growth (SK-MEL-28 melanoma),growth (SK-MEL-2 melanoma),growth (EKVX NSCLC),growth (SN12C renal),growth (UO-31 renal),growth (TK-10 renal),growth (ACHN renal),growth (CAKI-1 renal),growth (A498 renal),growth (CCRF-CEM leukemia),growth (MOLT-4 leukemia)
COc1ncc(-c2ccc3ncnc(Nc4cccc(Cl)c4)c3c2)cc1NS(=O)(=O)C1CC1,27.6%,29.7%,-1.09% (active),49.7%,59.9%,24.4%,37.3%,25.1%,34.8%,39.4%,36.5%,12.3%,31.2%,22.5%,1.03% (active),23.9%,27.8%,15.7%,33.2%,-0.986% (active)
CCSc1nnc(NC(=O)COc2ccc(Cl)cc2C)s1,102%,115%,110%,95.2%,99.4%,104%,97.3%,98.7%,93.8%,114%,48.6%,102%,101%,46.2%,116%,96.5%,85.8%,109%,99.1%,95.6%
CCCS(=O)(=O)c1nc(NC2CC2)cc(-c2ccc3c(ccn3C3CC(C)(C)NC(C)(C)C3)c2)n1,-71.4% (active),-48% (active),-16.2% (active),38.9%,-65.5% (active),17.4%,16.2%,-83.1% (active),-91.5% (active),-59.2% (active),54.5%,22.6%,-77.9% (active),-66.1% (active),-56% (active),-90.3% (active),85.1%,108%,-13.7% (active),55.9%
C[N+](C)(C)c1ccc(CC2c3ccccc3-c3ccccc32)cc1,98.1%,65.9%,-3.78% (active),23.2%,19.3%,56.1%,77.1%,81.5%,86.3%,81.3%,81.5%,71.2%,21.3%,90.9%,93.3%,99.9%,86.8%,70.5%,69.9%,76.4%
CCC(=O)Oc1ccc2c(c1)CC[C@@H]1[C@@H]2CC[C@]2(C)C[C@H](OC(=O)CC)C[C@@H]12,38.9%,110%,46%,77.7%,48.3%,63.1%,60.4%,49.1%,76.8%,73.7%,75.1%,62.7%,70.4%,71.7%,105%,73%,64.8%,7.94% (active),74.6%,51.1%
O=S=Nc1ccc([N+](=O)[O-])cc1,85.2%,94.1%,88.7%,103%,91.6%,96.8%,101%,73%,71.2%,107%,98.4%,96.9%,98.7%,78.3%,84.9%,80.8%,78.9%,79.2%,101%,91.2%
O=S(=O)(NCCCNc1cc(-c2cn(-c3ccccc3)nc2-c2cccc(O)c2)ccn1)c1cccc2ccccc12,1.39% (active),-9.29% (active),28.1%,64.2%,35.2%,18.5%,14.2%,34.5%,10.3%,4.71% (active),62.4%,37.5%,51.4%,20.6%,66.3%,29.8%,28.7%,43.6%,26%,13.6%
CCO/C=N/NC(=O)c1ccncc1,108%,101%,93.3%,105%,105%,97.3%,104%,107%,98.7%,108%,102%,102%,111%,98.9%,103%,108%,100%,104%,106%,107%

# Source: PubChem BioAssay (NCI)
